Vaccinia Venus: qHTS for Stage-Specific Inhibitors of Vaccinia Orthopoxvirus: Venus Reporter Primary qHTS | hit rate 0.46% among 330,000 | Potency, µM (doses to about 36.5 µM), inactives show at the top dose activity change, negative = inhibition, most hits filed as inhibitors | Vaccinia virus Venus reporter expression, fluorescence; calls by dose curve; tested in A549 cells; further: potency means the concentration at half of the fitted maximal effect; nearly all actives have a fitted effect of over 30% in size
HCMV inh: qHTS Assay for inhibitors of the human cytomegalovirus (HCMV); hit rate 4.5% among 410,000; HFF cells, HCMV-luciferase reporter, 72 h; hits give low values; activity change, negative = inhibition, % at 57.5 µM; in the data active means activity change below about -60%; inconclusive means no clear call, values can overlap the other calls; inactive means above about -39%
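Cell-based, HFFs, 1000 cells/well, 16 h 37C; cpds in DMSO + HCMV-luc, MOI 1 PFU/cell; 72 h 37C; OneGlo luminescence after 5 min RT; norm. to buffer vs Salinomycin 10uM.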
HCV inhibitor: qHTS Assay for Inhibitors of Hepatitis C Virus (HCV) | Huh7.5.1 HCVcc-Cre infection, luciferase reporter, 44 h | Potency, µM (doses to about 41.8 µM), inactives show at the top dose activity change, negative = inhibition, actives largely listed as inhibitors | hit rate 3.4% among 340,000; active means well fitted inhibition curve with a large enough effect; inconclusive means small, poorly fitted or top-dose-only effect, or another doubt; inactive means no such curve, though single readings can be large or run the other way; further: potency means the concentration at half of the fitted maximal effect
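1,000 cells/well; 4 h culture; + compound; + HCVcc-Cre (~0.5 moi); 44 h; luciferase substrate, RT 15 min; read 15 sec.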
Lassa entry inh: qHTS for Inhibitors of binding or entry into cells for Lassa Virus; Lassa virus pseudotype entry inhibition, cell reporter; Potency, µM (series often up to 37.9 µM), without a hit: at the highest dose activity change, negative = inhibition, actives largely listed as inhibitors; hit rate 1.2% among 300,000; AID 540256, 2011; calls by dose curve; tested in HEK293 cells; further: potency means the concentration at half of the fitted maximal effect; nearly all actives have a fitted effect of over 50% in size
Marburg entry inh: qHTS for inhibitors of binding or entry into cells for Marburg Virus. Marburg virus pseudotyped entry inhibition, cell reporter. Potency, µM (doses to about 37.8 µM), for inactives: at the highest dose activity change, negative = inhibition, most hits filed as inhibitors. hit rate 1.8% among 300,000; calls by dose curve; tested in HEK293 cells; further: potency means the concentration at half of the fitted maximal effect
VACV mCherry inh: qHTS for Stage-Specific Inhibitors of Vaccinia Orthopoxvirus: mCherry Reporter Primary qHTS | Vaccinia virus mCherry reporter infection, fluorescence | Potency, µM (highest dose often 36.5 µM), without a hit: at the top dose activity change, negative = inhibition, usual class: inhibitors | hit rate 0.63% among 310,000 | AID 720579, 2013; calls by dose curve; tested in A549 cells; further: potency means the concentration at half of the fitted maximal effect; nearly all actives have a fitted effect of over 35% in size
Numbers without * were called inactive; i = inactive; ? = inconclusive; · = no result shown; ! = not active in a repeat; [ ] = remark or other dose. Sampled rows, rich in hits. Any-hit rate of the full collection: about 7.8%. On the % scale 0 is the no-effect control and ±100 the full control effect.

SMILES	Vaccinia Venus	HCMV inh	HCV inhibitor	Lassa entry inh	Marburg entry inh	VACV mCherry inh
COc1cc(C(=O)NC(=S)Nc2ccc3c(c2)C(=O)N(C)C3=O)cc(OC)c1OC	-1%	13	10µM*	19%	10%	-10%
O=C1CN(C(=O)COc2ccccc2)C(c2ccc(F)cc2)c2cc(Br)ccc2N1 (centres undefined)	-15%	3	·	-20%[46.1 µM]	?	-4%
c1ccc(CCc2nn3c(Cn4cnc5ccccc54)nnc3s2)cc1	-19%	-5	-5%	?	-18%	-25%
CCN(CC)S(=O)(=O)c1cccc(C(=O)N[C@H](C(=O)NCc2ccc(Cl)cc2)C(C)C)c1	-26%	-17	?	13µM*	10µM*	-6%
COc1ccccc1NS(=O)(=O)c1ccc(-c2cnc(C3CC3)o2)cc1	·	-13	-6%	·	·	·
Cc1cc(C)cc(NC(=O)NCCn2nnc3cc(S(=O)(=O)N(C)C)ccc32)c1	-10%	-13	·	3%[46.1 µM]	·	-9%
CCCOc1ccc(NC(=O)CC2C(=O)N(CC)C(=S)N2CCCN2CCN(Cc3ccccc3)CC2)cc1 (centres undefined)	?	-84*	?	?	?	-29%
CCc1cccc(N2C(=O)CSC23C(=O)N(Cc2ccccc2F)c2ccccc23)c1 (centres undefined)	-8%	-24	·	10µM*	·	-22%
CCOc1cccc2sc(N(CCN(C)C)C(=O)CCS(=O)(=O)c3ccccc3)nc12	?	21	22%	3%	?	-13%
Cc1ccc(C2=NN(C(=O)CCl)C(c3ccco3)C2)o1 (centres undefined)	-6%	-100*	8.9µM*	14%	?	-29%
CCc1ccccc1-n1c(SCC(=O)Nc2ccc(C)cc2)nc2n[nH]c(C)c2c1=N	?	-69*	·	?	·	?
Cc1ccc(OCC(O)CNC2CCCC2)c(C)c1 (centres undefined)	·	89	-27%	·	·	·
COC(=O)c1cccc(C(=O)N2CCc3c(cnc(C)c3CNC(=O)/C=C/c3cccs3)C2)c1	-10%	·	·	·	·	-15%
Cn1cccc1/C=C1\C(=O)NC(=O)N(Cc2ccccc2)C1=O	0%	-65*	11%	-18%	-10%[46.1 µM]	i
CCCCN(CCCC)S(=O)(=O)c1ccc(NC(=O)c2cccs2)cc1	·	?	?	?	18µM*	·
CC(C)Cn1c(N)c(C(=O)COC(=O)c2ccc(F)cc2)c(=O)n(C)c1=O	-4%	-23	?	-27%[46.1 µM]	?	i
CCn1cc(C(=O)NCCc2ccc(Cl)cc2)c(=O)c2cc(S(=O)(=O)N3CCC(C)CC3)ccc21	-13%	16	·	16%[46.1 µM]	?	-30%
CCOc1cc(CNC(=O)c2ccc(C)c(NC(=O)c3nsc4ccccc34)c2)ccc1OC	-9%	13	·	?	·	-13%
COc1ccc(C(C(=O)NC2CCCC2)N(Cc2ccccc2)C(=O)c2nsc(Cl)c2Cl)cc1 (centres undefined)	?	8	?	?	?	-26%
CCc1ccc2[nH]c3nc(SCCN4CCOCC4)nnc3c2c1	·	-91*	?	·	·	·
CCN(C(=O)c1cc(S(=O)(=O)N2CCCC2)cn1C)c1ccc(OC)cc1	-9%	-33	·	-12%[46.1 µM]	·	-6%
COc1cc2nc(CCNCc3ccccc3)nc(NC3CCN(C)CC3)c2cc1OC	-16%	·	·	·	·	i
CN(C)c1cccc(C(=O)OC(C(=O)Nc2ccc(Cl)cc2C(F)(F)F)c2ccccc2)c1 (centres undefined)	-19%	-63*	-16%	?	?	-4%
Cc1ccc(OC[C@H](O)CNS(=O)(=O)c2ccccc2C(=O)O)cc1	·	·	·	·	2%[46.1 µM]	·
CCn1c2ccccc2c2cc(NC(=O)CSc3nnc(-c4ccccc4)o3)ccc21	-10%	-28	7.1µM*	?	-19%	?
SMILES	Vaccinia Venus	HCMV inh	HCV inhibitor	Lassa entry inh	Marburg entry inh	VACV mCherry inh
CCN(Cc1ccccc1)S(=O)(=O)c1ccc(C(=O)N(CCCN(C)C)c2nc3ccc(F)cc3s2)cc1	-24%	-80*	?	?	?	i
Cc1ccc(Nc2cc(C)nc3ccc(C)cc23)cc1	?	-39	?	?	11µM*	?
O=C(CSc1nc(Nc2ccccc2)nc(N2CCOCC2)n1)Nc1ccccc1Cl	-5%	?	?	4.6µM*	?	-9%
Cc1ccc2oc(-c3cccc(N)c3)nc2c1	-16%	155	-11%	?	13µM*	-22%
CC(=O)N1c2ccc(S(=O)(=O)N3CCCCCC3)cc2CC1C(=O)NC(C)C (centres undefined)	6%	-85*	·	4%[46.1 µM]	·	-5%
CCOc1cc(Br)c(COc2ccc(C)nc2[N+](=O)[O-])cc1OCC	4%	-90*	8.9µM*	?	?	-15%
CC(Oc1ccc(C(=O)c2ccccc2)cc1)C(=O)Nc1ccc(S(N)(=O)=O)cc1 (centres undefined)	-19%	-68*	?	-5%	?	-7%
O=c1c2ccccc2nc2n1C(CSCc1ccc(Cl)cc1)CS2 (centres undefined)	?	?	10µM*	-22%	?	·
Cc1cc(C(=O)OCC(=O)N(C)c2ccccc2)ccc1[N+](=O)[O-]	-6%	-63*	-8%	-4%[46.1 µM]	7%[46.1 µM]	-8%
CCCCn1c(CN2CCN(c3cccc(Cl)c3)CC2)nc2c1c(=O)n(C)c(=O)n2C	·	-89*	?	-1%	?	·
Cc1cc(N2CCN(C)CC2)nc2ccc(NC(=O)Nc3cccc(Cl)c3)cc12	-24%	-99*	·	?	·	14%
C=CC[C@]1(C(=O)OC)C=C[C@H](C)[C@@H](c2ccccc2)N1C(=O)C(F)(F)F	·	·	·	·	-15%[14.2 µM]	·
Cc1cc(C(=O)COC(=O)c2ccc(N)c([N+](=O)[O-])c2)c(C)n1Cc1ccc2c(c1)OCO2	-7%[7.34 µM]	-25	13µM*	·	·	-21%[7.34 µM]
Cc1ccccc1CNc1ncnc2c1ncn2[C@@H]1O[C@@H](CO)[C@H](O)[C@@H]1O	·	·	·	·	18%	·
CN(CC(=O)Nc1ccc(Cl)c(C(F)(F)F)c1)C(=O)C1CCN(C(=O)c2ccc(Cl)cc2)CC1	·	-1	11µM*	·	·	·
O=C(CN1C(=O)COc2ccc(S(=O)(=O)N3CCCCCC3)cc21)N1CCN(c2ccc(F)cc2)CC1	-5%	5	·	-23%[46.1 µM]	-27%[46.1 µM]	-13%
O=C(CCCn1c(=O)c2cccn2c2cccnc21)NCc1ccccc1Br	?	-12	·	17%[46.1 µM]	·	-4%
Brc1ccc(-c2nnc(Cc3ccccc3)o2)cc1	·	33	-19%	·	·	·
Cc1ccc(-c2nc3c4ccccc4n(CC(=O)NCc4ccc(F)cc4)c(=O)n3n2)cc1	1%	-11	·	11%[46.1 µM]	·	-1%
CC(C)CON=C1C[C@@H](O)[C@@H](O)[C@@H]2[C@H]3C(=O)N(C[C@@H]4CCCO4)C(=O)[C@@H]3CC[C@@H]12	·	·	·	·	10%[14.2 µM]	·
COc1ccc(NC(=O)CSCc2cc(=O)c3cc(Cl)ccc3[nH]2)cc1	0%	4	·	6%[46.1 µM]	·	2%
